Measured values reported in PubChem BioAssay (NCI).
The panel holds about 83,000 compounds, 20% with a hit somewhere; the sample as a whole holds those more often.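 Each cell line was grown in a 96-well plate and treated with one concentration of compound for 48 hours. Values below 10 were considered active.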 The source made the active and inactive calls.

Tested on: HCT-15 colon
Assay: NCI-60 one-dose screen, 48 h (100 = growth as untreated, 0 = no growth, -100 = all killed)
Details: 10 µM

Row | SMILES | growth
1 | O=S(=O)(Nc1ncccn1)c1ccc(-n2c(-c3ccc(Br)cc3)nc(-c3ccccc3)c2-c2ccccc2)cc1 | 22.5% (inactive)
2 | Clc1cccc(N/N=C/c2c[nH]c3ccccc23)n1 | 18.9% (inactive)
3 | COc1ccc2c(c1)N=C(C(=O)O)/C2=C/c1sc(Nc2ccc(O)cc2)nc1O | 53.9% (inactive)
4 | CCCCCc1ccc(S(=O)(=O)N(C(C)=O)c2cc(-c3csc(N(C)C(C)=O)n3)ccc2N2CCN(C)CC2)cc1 | -89.7% (active)

Tested on: HT29 colon
Assay: as above
Details: 10 µM

Row | SMILES | growth
5 | Cc1ccc(/C=C/C(=O)c2ccc(NC(=O)CSc3nnc(-c4c[nH]c5ccccc45)n3-c3ccccc3)cc2)cc1 | 100% (inactive)
6 | O=C(Nc1nc2ccc([N+](=O)[O-])cc2s1)Nc1cc(Cl)ccc1I | -42.2% (active)
7 | Cc1ccc(C(=O)CSc2nnc(-c3c[nH]c4ccccc34)n2-c2ccccc2)cc1 | 7.13% (active)
8 | COc1ccc2[nH]c(O)c(N=NC(=O)c3cc(-c4ccc(C)cc4)nc4ccccc34)c2c1 | 113% (inactive)
9 | Cn1cc(/C=N/Nc2cccc(Cl)n2)c2ccccc21 | 44.1% (inactive)
10 | N#Cc1ccc(-c2nn(-c3ccc(C(=O)O)cc3)cc2CNc2ccc(Cl)cc2)cc1 | 100% (inactive)
11 | O=c1[nH]c2ccccc2cc1CSc1ccc(Nc2nccc(-c3ccc4ccccc4c3)n2)cc1 | 49.9% (inactive)
12 | OCCCNc1oc(-c2ccccc2)nc1[P+](c1ccccc1)(c1ccccc1)c1ccccc1 | 6.51% (active)
13 | COc1ccc(C(=O)/C=C/c2cc(C(F)(F)F)cc(C(F)(F)F)c2)cc1S(N)(=O)=O | -59.9% (active)
